# Measurements reported in PubChem BioAssay (EPA / NIEHS).
# Records with an inconclusive call do not appear. Active and inactive are the calls of the source. The calls were made as follows: active = hit-call score of the fitted dose curve at least 0.9, where 1 is the maximum; inconclusive = response in the unintended direction; inactive = score below 0.9.
# Read-out: HMG-CoA synthase (HMGCS2), HMGCS2 (gene 3158)
# Assay: CLD_HMGCS2_24hr: CellzDirect (CLD) Gene Expression Assay for HMG-CoA synthase (HMGCS2) at 24 hours (AID 2283691)
# Procedure: CLD_24hr is a cell-based, multiplexed-readout assay that uses hepatocyte, a human liver primary cell, with measurements taken at 24 hours after chemical dosing in a 96-well plate.CLD_HMGCS2_24hr is one of 16 assay component(s) measured or calculated from the CLD_24hr assay. It is designed to make measurements of mRNA induction, a form of inducible reporter, as detected with chemiluminescence signals by Quantitative Nuclease Protection Assay (qNPA) technology.Data from the assay component CLD_HMGCS2_24hr was analyzed at the endpoint, CLD_HMGCS2_24hr, in the positive analysis fitting direction relative to DMSO as the negative control and baseline of activity. Using a type of inducible reporter, gain-of-signal activity can be used to understand changes in the reporter gene as they relate to the gene HMGCS2. Furthermore, this assay endpoint can be referred to as a primary readout. To generalize the intended target to other relatable targets, this assay endpoint is annotated to the lyase intended target family, where subfamily is HMG-CoA synthase.
# Human hepatocyte cultures were treated daily for two consecutive days with fresh dosing solutions containing appropriate concentrations of the 320 ToxCast chemicals (chemical identities were blinded to CellzDirect and other ToxCast collaborators), vehicle control (0.2% DMSO), and positive control inducers as summarized in Table 1. Due to the large number of treatment groups and chemicals examined, the ToxCast chemicals were divided into two groups (spanning two independent cultures of hepatocytes from separate donor preparations (Hu778: ToxCast plates 1 and 2; Hu776: ToxCast plates 3 and 4). Each preparation of human hepatocyte cultures was treated with respective vehicle control, medium only control, set of six positive controls/reference chemicals for the five hepatic receptor pathways, and a subset of eight of the ToxCast chemicals (indoxacarb, pyrithiobac-sodium, norflurazon, cyhalofop-butyl, methomyl, thiram, acetochlor, and propiconazole). These replicate data, coupled with internal replicates designed within the blinded ToxCast chemical library, provided additional data to evaluate interindividual differences between hepatocyte preparations and their potential impact on chemical profiles.Cell morphology and integrity were evaluated using phase-contrast microscopy as an indicator of hepatocyte cell health (Tyson & Green, 1987). Cultures for each treatment group (i.e., media, vehicle [0.2% DMSO], positive control inducers [multiple concentrations], and the ToxCast chemicals [multiple concentrations]) were observed and cell morphology was assessed relative to vehicle control cultures at each harvest time point (0, 6, 24, or 48 h). […] Images were evaluated at the conclusion of the study to assess changes in cell integrity and account for the effects of chemical exposure on uncharacteristic changes in concentration-dependent gene expression profiles. The results from these determinations of apparent cytotoxicity were annotated (yes/no) alongside the corresponding qNPA data for reference.At the conclusion of each treatment period, hepatocyte cultures (96-well) were washed with 1 volume of HBSS, lysed by addition of 25 ul ArrayPlate lysis buffer (HTG, Tucson, AZ), and 70 ul/well of Denaturation Oil, denatured by incubation at 95C for 10 min, and frozen at approximately -70C until analysis by nuclease protection assay (qNPA) (Roberts et al., 2007). For qNPA analysis, cell lysates were thawed at 50C for approximately 30 min, qNPA probes were added, and samples were incubated at 95C for 10 min to begin the detection process by denaturing the target RNA, dissociating the duplexes and secondary structure hybridization. At the conclusion of the hybridization period, S1 nuclease reagent was added to each sample to digest all nonprotected nucleotides at 50C for 60-90 min. […]
row,Compound,outcome
1,COc1nc(C)nc(NC(=O)NS(=O)(=O)c2ccccc2CCC(F)(F)F)n1,inactive
2,COC(=O)C(C)Oc1ccc(Oc2ccc(Cl)cc2Cl)cc1 (stereo not given),inactive
3,CCCCOC(=O)c1ccccc1C(=O)OCCCC,inactive
4,COP(=S)(OC)Oc1nc(Cl)c(Cl)cc1Cl,inactive
5,CS/C(C)=N/OC(=O)N(C)SN(C)C(=O)O/N=C(\C)SC,inactive
6,Cc1cc(Cl)ccc1OCC(=O)O,inactive
7,CCOC(=O)CC(SP(=S)(OC)OC)C(=O)OCC (stereo not given),inactive
8,CC(C)C1(C)N=C(c2nc3ccccc3cc2C(=O)O)NC1=O (stereo not given),inactive
9,C=CC1(C)OC(=O)N(c2cc(Cl)cc(Cl)c2)C1=O (stereo not given),inactive
10,O=C(O)c1nc(Cl)ccc1Cl,inactive
11,CCON=C(CC)C1=C(O)CC(c2c(C)cc(C)cc2C)CC1=O (stereo not given),inactive
12,Oc1ccccc1-c1ccccc1,inactive
13,Cc1c(F)c(F)c(COC(=O)C2C(/C=C(\Cl)C(F)(F)F)C2(C)C)c(F)c1F (stereo not given),inactive
14,CCCCNC(=O)OCC#CI,inactive
15,O=C(O)COc1nc(Cl)c(Cl)cc1Cl,inactive
